# Assay outcomes deposited in PubChem by Broad Institute.
# aSyn UTR act: Activators working through SNCA 5'UTR binding (MLPCN); alpha-synuclein 5'UTR reporter, activators screen; activity score, % (tested at 7.5 µM), hits read low; hit rate 7.1% among 300,000; in the data active means activity score below about -60%
# Numbers without * were called inactive. These entries were drawn from the full list.
SMILES,aSyn UTR act
O=C(CSc1nc2ccccc2s1)N/N=C/c1ccccc1C(=O)O,-90.3*
CC(C)c1ccc(-c2nnn(CCC#N)n2)cc1,-106.5*
CCOC(=O)COc1cccc2c(=O)n(CC(=O)NCCc3ccccc3)ccc12,-72.5*
Cc1[nH]c2ccccc2c1/C=N/Nc1cccc(C(=O)O)c1,-101.2*
COc1ccc(CCNC(=O)c2cccn2C)cc1,-89.3*
COc1ccc(C(=S)Nc2ccc(C)cc2)cc1,-153.3*
COc1ccc(CCc2nnc(CCC(=O)NCc3cc(C(C)C)no3)o2)cc1,-98.6*
CCOC(=O)N/N=C/c1ccc(F)cc1F,-76.6*
Cc1c(C(=O)Nc2cccc([N+](=O)[O-])c2)csc1-c1ccccc1,-130.3*
O=C(CSc1nc2ccccc2o1)Nc1ccc(N2CCOCC2)cc1,-147.0*
O=C(c1ccc(COc2ccc(Cl)cc2)cc1)N1CCCCC1,-85.5*
Cc1cc(N2CCOCC2)nc(SCC(=O)c2ccccc2)n1,-93.6*
Cc1nc2ccc(C(=O)OCc3ccccc3Br)cc2nc1C,-166.3*
Cc1ccc(-n2nnc(-c3cc4ccccc4nc3Cl)n2)cc1,-148.2*
CS(=O)(=O)N1N=C(c2ccccc2)CC1c1ccc2nccnc2c1 (stereo not given),-77.3*
Cc1nc(-c2cccc(N)c2)cs1,-63.2*
Cc1cc(C)n(CCc2nc(-c3ccc(-c4ccccc4)cc3)cs2)n1,-71.3*
O=C(Nc1nc(-c2ccccn2)cs1)C1CC1,-110.7*
O=C(O)c1nc2ccccc2nc1C(=O)O,-166.1*
CC(=O)c1ccc(NC(=O)CSc2nccn2CCc2ccccc2)cc1,-128.2*
Cc1cnc(NCCc2ccccc2)s1,-63.1*
CCCc1nnc(NC(=O)C23CC4CC(CC(C4)C2)C3)s1,-117.6*
CCOC(=O)C1(Cc2cccc(OC)c2)CCCN(C(=O)c2cc(C)on2)C1 (stereo not given),-110.3*
N/C(=N\OC(=O)c1ccc(Br)o1)c1cccnc1,-142.8*
CC(=O)Oc1ccc(-c2cc3ccccc3oc2=O)cc1,-134.8*
SMILES,aSyn UTR act
CCCCNc1cnn(-c2ccccc2)c(=O)c1Cl,-74.2*
O=S(=O)(c1ccc2c(c1)C(=NO)c1cc(S(=O)(=O)N3CCCCC3)ccc1-2)N1CCCCC1,96.5
C/C(=N\Nc1cccc2cccnc12)c1ccccc1O,-204.4*
CN(C)C(=O)c1ccc(COc2ccccc2Br)o1,-165.5*
O=C(Nc1ccccc1O)c1ccc(NC(=O)C2CC2)cc1,-805.0*
CCCc1cc(=O)n2[nH]cc(-c3ccc(Cl)cc3)c2n1,70.9
Cc1nc(C(F)(F)F)ccc1C(=O)Nc1ccc2ccccc2n1,-94.3*
CC(=O)c1ccc(N2Cc3ccccc3/C2=N\C(=O)Nc2ccccc2)cc1,-98.5*
Cc1cc(/C=C2\SC(=S)NC2=O)c(C)n1-c1ccccc1,-163.3*
c1ccc2oc(SCc3cn4ccsc4n3)nc2c1,-122.4*
COc1ccc(/C=C/C(=O)Nc2ccccc2)cc1OC,-140.3*
N#Cc1cccc(-c2nnc(SCc3ccccc3C#N)o2)c1,-65.2*
Nc1nc(SCC(=O)Nc2ccc(OCc3ccccc3)cc2)n[nH]1,-84.5*
O=C(O)c1ccc(-c2nnc(-c3cccc(Br)c3)o2)cc1,-201.9*
Cc1cccnc1NC(=S)NC(=O)c1cccs1,-398.5*
CC1Cc2cc(/C=C3/SC(=S)N(C)C3=O)ccc2O1 (stereo not given),-86.0*
O=C(Nc1ccccc1)C1=C[C@@H](c2ccc(Br)cc2)C[C@@H](OCCCCO)O1,-94.8*
CCOC(=O)c1cccc(NC(=O)c2ccc(NC(=O)c3ccco3)cc2)c1,-67.2*
COC(=O)c1cccc(NC(=O)NC23CC4CC(CC(C4)C2)C3)c1,-98.2*
O=C(N/N=C/c1ccccc1F)c1cccc2ccccc12,-87.3*
Cc1ccc(Nc2nnc(SCC(=O)Nc3cccc(S(=O)(=O)N4CCCCC4)c3)s2)cc1,-118.6*
COC(=O)C1CCN(C(=O)c2oc3c(Cl)cc(C)cc3c2C)CC1,-74.1*
CC(C)(C)c1ccc(/C=C/C(=O)Nc2ccncc2)cc1,-77.1*
Cc1cccc(NC(=S)Nc2ccccn2)c1,-71.2*
N/C(=N\OC(=O)COc1cc(Cl)c(Cl)cc1Cl)c1ccccn1,-150.5*
SMILES,aSyn UTR act
O=C(NC1CCCCC1)c1ccc(S(=O)(=O)c2ccccc2Cl)c([N+](=O)[O-])c1,-94.9*
O=C(Nc1cccc2nsnc12)c1ccc(-c2ccc(Br)cc2)o1,-157.2*
COc1ccc(/C=C/C(=O)NC(=S)NNC(=O)c2cnccn2)cc1,74.8
N/C(=N\OC(=O)/C=C/c1ccccc1)c1ccccn1,-99.4*
COc1cc(C(=O)Nc2ccc3nc(N4CCN(C)CC4)cc(C)c3c2)cc(OC)c1OC,-103.0*
Cc1cc(/C=C2\SC(=S)N(C)C2=O)c(C)n1-c1cccc(O)c1,-70.7*
CCCCN1CCc2c([nH]c3ccccc23)C1=O,-127.6*
Nc1nc(Cl)nc2c1ncn2[C@H]1C[C@H](O)[C@@H](CO)O1,83.6
COc1cccc(-c2ccc(-c3noc(-c4cccs4)n3)c(OC)n2)c1,-84.9*
COc1ccc(-c2nc(CS(=O)CC(=O)NCCC3=CCCCC3)c(C)o2)cc1 (stereo not given),-86.1*
N#Cc1cccc(NC(=O)CSc2ccc3c4c(cccc24)C(=O)c2ccccc2-3)c1,-154.4*
CSc1nnc(NC(=O)c2ccc(C)c(S(=O)(=O)N3CCOCC3)c2)s1,-73.2*
Cc1ccc(N/C=C2\C(=O)C3(C)CCC2C3(C)C)cc1C (stereo not given),-63.2*
O=C(NC(=S)Nc1cccc(Cl)c1N1CCCC1)c1ccc(-c2cccc([N+](=O)[O-])c2)o1,-62.6*
CN1CCSc2ccc(C(=O)Nc3ccc(Cl)cc3)cc21,-215.0*
COc1cccc(OCc2cc(C(=O)N3CCN(c4ccccc4OC)CC3)no2)c1,-139.3*
Nc1c(-c2cccs2)cnc2c(-c3ccc(F)cc3)cnn12,-164.6*
O=C(COc1ccc(Br)cc1CO)Nc1ccccc1,-106.6*
Cc1csc(SCC(=O)Nc2nc3ccccc3s2)n1,-99.9*
Cc1cc(=O)n(C(NC(=O)c2ccccc2)C(=O)c2ccccc2)cn1 (stereo not given),-84.1*
CC(C)c1ccc(NC(=O)COc2ccccc2)cc1,-124.1*
Cc1ccc2c(c1)N=C(c1ccccc1)CC(C(Cl)Cl)=N2,-74.2*
COCCn1c(C)cc(C(=O)CSc2nnc(C)s2)c1C,99.6
O=c1[nH]c2ccccc2cc1-c1nnn(-c2ccc(F)cc2)n1,-102.8*
Cn1nnc2cc(NC(=O)Nc3cccc(Cl)c3)ccc21,-150.7*
SMILES,aSyn UTR act
NC(=O)c1cc(Cc2ccccc2)sc1NC(=O)c1ccco1,-214.9*
N#C/C(=C(/O)CN1CCCCC1)c1nc(-c2ccc(Cl)cc2)cs1,-110.0*
Cc1ccc(-n2c(C)nc3oc4ccccc4c(=O)c3c2=O)cc1,-240.7*
Cc1cc(/C=C(\C#N)c2nc3ccccc3[nH]2)c(C)n1C,-223.5*
Cc1cc(C)c(S(=O)(=O)Nc2ccc(N(C)C)cc2)c(C)c1-n1cnnn1,-79.2*
COc1cc(/C=C/c2nc(-c3ccccc3O)n[nH]2)cc(OC)c1OC,-117.5*
NC(=O)c1oc2ccccc2c1NC(=O)c1ccc([N+](=O)[O-])o1,100.4
CC(=O)c1ccc(Sc2ccc(C(C)=O)cc2)cc1,-63.5*
Brc1ccc2nc(-c3cccs3)c(NCC3CCCO3)n2c1 (stereo not given),-174.9*
CCn1c(-c2ccccc2)csc1=Nc1ccc(O)cc1,-139.0*
Cc1ccc(OCc2cc(C(=O)N3CCN(c4ccccc4)CC3)no2)cc1C,-155.3*
Clc1cccc(/C=N/N2CCN(Cc3ccccc3)CC2)c1,-91.3*
Cc1ccnc(Nc2nc(-c3ccc(O)cc3)cs2)c1,-231.7*
CN1CCN(c2ccc(NC(=O)c3ccc4ccccc4c3)cc2)CC1,85.3
O=C(Nc1nccs1)c1ccc(N2CCOCC2)c([N+](=O)[O-])c1,-80.2*
Cc1cccc(NC2=NC(C)(C)N=C(N)N2)c1,98.4
COc1ccc2oc(=O)c(C(=O)Nc3cccc(C)c3)cc2c1,-127.6*
